The source of these data is PubChem BioAssay (NCATS).

The assay in a line: qHTS for identification of novel therapeutic agents for treatment of microphthalmiaassociated transcription factor (MiT) renal cell carcinoma (RCC) (AID 1963991). The note with it: CellTiter-Glo, 48 h; for Potency: active = Z-AUC below -0.8 in all three lines; for z-score: stronger effect = lower value. From the text: PI: Marston Linehan Ph.D.
Urologic Oncology Branch, Center for Cancer Research (CCR)
National Cancer Institute (NCI), National Institute of Health (NIH), Bethesda, Maryland
MiT-Renal Cell Carcinoma (RCC) is characterized by genomic translocations involving microphthalmia-associated transcription factor (MiT) family members TFE3, TFEB, or MITF. MiT-RCC represents a specific subtype of sporadic RCC that is predominantly seen in young patients and can present with heterogeneous histological features making diagnosis challenging. Moreover, the disease biology of this aggressive cancer is poorly understood and there is no accepted standard of care therapy for patients with advanced disease. Tumor-derived cell lines have been established from human TFE3-RCC providing useful models for preclinical studies. TFE3-RCC tumor derived cell lines and their tissues of origin were characterized by IHC and gene expression analyses. An unbiased high-throughput drug screen was performed to identify novel therapeutic agents for treatment of MiT-RCC. Potential therapeutic candidates were validated in in vitro and in vivo preclinical studies. Mechanistic assays were conducted to confirm the on-target effects of drugs. The results of a high-throughput small molecule drug screen utilizing three TFE3-RCC tumor-derived cell lines identified five classes of agents with potential pharmacological efficacy, including inhibitors of phosphoinositide-3-kinase (PI3K) and mechanistic target of rapamycin (mTOR), and several additional agents, including the transcription inhibitor Mithramycin A. Upregulation of the cell surface marker GPNMB, a specific MiT transcriptional target, was confirmed in TFE3-RCC and evaluated as a therapeutic target using the GPNMB-targeted antibody-drug conjugate CDX-011. […] The results of the high-throughput drug screen and validation studies in TFE3-RCC tumor-derived cell lines have provided in vitro and in vivo preclinical data supporting the efficacy of the PI3K/mTOR inhibitor.
SEQUENCE No. (e.g., 1, 2, 3, etc.); […] (e.g., Cells, Incubation, Reagent, etc.); VALUE; DESCRIPTION.
1; Cells; 3 uL; white, solid-bottom Grenier assay plate.
2; Compounds; 23 nL; Kalypsis pin-tool (Wako USA).
3; Incubation; 48 hr; 37 C, 5% CO2, 95% humidity.
4; Reagent; 3 uL; CellTiter-Glo reagent (Promega).
5; Incubation; 15 min; room temperature.
6; Detection; Luminescence; ViewLux plate reader (PerkinElmer).
NOTES (numbers refer to Sequence numbers above)
1. Quantitative high-throughput screening (qHTS) of 1912 pharmacologically defined small molecule compounds was conducted on three TFE3-fusion cell lines bearing three different fusion partners (UOK109, UOK124, UOK145). Briefly, 500 cells in complete growth media were plated into white, solid-bottom, 1536-well tissue culture treated plates (Grenier Cat. 789173-F) using a Multidrop Combi cassette dispenser.
2. Twenty-three nanoliter of 1912 pharmacologically defined small molecule compounds of the NCATS Mechanism Interrogation PlatE (MIPE) version 4.0 were added to each assay plate using a Pintool Dispenser (Wako) equipped with 1536 pin head.
3. Plates were covered with stainless steel gasketed lids and incubated for 48 hours at standard cell culture conditions.
4. Viability was assessed by adding 3uL of CellTiter-Glo detection reagent (Promega).
5. Plates were covered with gasket lids and incubated for 15 minutes at room temperature.
6. Luminescence was measured on a ViewLux plate reader (PerkinElmer). Post-screen data processing used DMSO controls as 100% viability and empty wells as 0% viability and dose response curve fitting was done for all 11 concentrations for each compound.
Background: qHTS replaces the single test concentration by a dilution series.

The mark [1] stands for this setting: TFE3-RCC UOK109 viability, measured here: UOK109 Z-AUC.
[2] abbreviates: TFE3-RCC viability, measured here: UOK124 Z-AUC.
The mark [3] stands for this setting: TFE3-RCC viability, measured here: UOK145 Z-AUC.

Records with an inconclusive call do not appear. The source made the active and inactive calls.
Potency means the concentration at half of the fitted maximal effect.

`N#CNC(=NCCCCCCOc1ccc(Cl)cc1)Nc1ccncc1`: under “TFE3-RCC UOK109 viability”, the Potency was 7430 nM (active). Also, the z-score runs as follows: under setting [1], -0.809; under setting [2], -2.82; under setting [3], -3.43.
For `CC(C)C[C@H](NC(=O)CNC(=O)c1cc(Cl)ccc1Cl)B1OC(=O)CC(CC(=O)O)(C(=O)O)O1` (stereo partly specified), the Potency (TFE3-RCC UOK109 viability) was 83.3 nM (active). The z-score is, setting by setting: under setting [1], -1.14; under setting [2], -3.62; under setting [3], -2.91.
The matching figures for `CNC(=O)Nc1ccc(-c2nc(N3CC4CCC(C3)O4)c3cnn(C4CCC5(CC4)OCCO5)c3n2)cc1`: 41.8 nM (active), -1.43, -1.26 and -2.73.
The corresponding values for `Cc1[nH]c(C=C2C(=O)Nc3ccccc32)c(C)c1CCC(=O)O` are 833 nM (active), -1.41, -0.97 and -1.35.
The corresponding values for `COc1ccc(Nc2cc(-c3cnc(N)nc3)nc(N3CCOCC3)n2)cn1` are 526 nM (active), -1.16, -2.53 and -2.08.
As for `Cc1ccccc1C(=O)Nc1ccc(C(=O)N2CCCC(O)c3cc(Cl)ccc32)c(C)c1` (stereo unspecified), the z-score under setting [1] is -0.031, the z-score under setting [2] is 0.501 and the z-score under setting [3] was found to be 0.525.
The matching figures for `CC(C)N(CC[C@H](c1ccccc1)c1cc(CO)ccc1O)C(C)C`: 0.828, 0.666 and 0.832.
As to `CC(=O)C1=C(O)C=C2Oc3c(C(C)=O)c(O)c(C)c(O)c3C2(C)C1=O` (stereo unspecified), the z-score reads like this: under setting [1], 0.861; under setting [2], 0.834; under setting [3], -0.166.
For `CC(=O)O[C@H]1C[C@@H]2CC[C@H]3[C@H]4C[C@H]([N+]5(C)CCCCC5)[C@@H](OC(C)=O)[C@@]4(C)CC[C@@H]3[C@@]2(C)C[C@H]1N1CCCCC1`, the z-score was 0.765 under setting [1], 0.686 under setting [2] and -3.76 under setting [3].
In the case of `COC(=O)[C@H](CCCN=C(N)N)NS(=O)(=O)c1ccc(C)cc1`, the z-score runs as follows: under setting [1], 0.843; under setting [2], 0.187; under setting [3], 0.701.
The corresponding values for `C[C@@]12C[C@@]3(O)O[C@@H](O1)[C@]1(COC(=O)c4ccccc4)[C@@H]3C[C@@]12O[C@@H]1O[C@H](CO)[C@@H](O)[C@H](O)[C@@H]1O` are -0.0471, 0.702 and -0.0246.
The corresponding values for `CC(=O)N[C@@H]1[C@H](O[C@@H]2c3ccc(c(Cl)c3)Oc3cc4cc(c3O[C@H]3O[C@H](CO)[C@@H](O)[C@H](O)[C@H]3NC(=O)CCCCCCCC(C)C)Oc3ccc(cc3Cl)C[C@H]3NC(=O)[C@H](N)c5ccc(O)c(c5)Oc5cc(O)cc(c5)[C@H](NC3=O)C(=O)N[C@H]4C(=O)N[C@H]3C(=O)N[C@@H]2C(=O)N[C@@H](C(=O)O)c2cc(O)cc(O[C@H]4O[C@H](CO)[C@@H](O)[C@H](O)[C@H]4O)c2-c2cc3ccc2O)O[C@H](CO)[C@@H](O)[C@@H]1O` are 0.106, 0.36 and 0.292.
